Experimental data taken from PubChem BioAssay (Tox21).
Results filed as inconclusive are left out. Values without a mark were called inactive. Calls follow the shape of the dose curve; as a rule, active = well fitted cell-killing curve with a large enough effect in the repeat runs; inconclusive = weak or mixed curves, or effect the other way; inactive = no such curve, though single readings can be large or run the other way.

experiment: qHTS assay to identify small molecule agonists of the farnesoid-X-receptor (FXR) signaling pathway - cell viability counter screen (AID 743218); conditions: FXR-bla HEK293T viability, CellTiter-Glo luminescence, 16 h; series mostly up to 62.6 µM; viability change, negative = cytotoxic: at the top concentration; also: nearly all actives have a fitted effect of over 45% in size
From the text: U.S. Tox21 Program National Center for Advancing Translational Sciences [NCATS] NIH Chemical Genomics Center [NCGC] U.S. Environmental Protection Agency [EPA] National Institutes of Environmental Health Sciences [NIEHS] National Toxicology Program [NTP] U.S. Food and Drug Administration [FDA] Tox21 Assay Overview: The farnesoid-X-receptor (FXR), a nuclear hormone receptor, is highly expressed in liver, intestine, kidney and adrenal cortex. Natural ligands of FXR are the bile acids (Cholic acid, Chenodeoxy cholic acid etc). FXR is an important regulator of diverse metabolic pathways, including the bile acid homeostasis, lipid and glucose metabolisms. FXR regulates the expression of target genes by binding either as a monomer or as a heterodimer with the retinoid X receptor (RXR). Numerous studies have reported that FXR exerts protective function during cholestasis, diabetes, liver regeneration, and cancer. To identify compounds that activate FXR signaling, GeneBLAzer FXR-UAS-bla HEK 293T cell line (Invitrogen, Carlsbad, CA) containing a beta-lactamase reporter gene under the control of a UAS response element was used to screen the Tox21 10K compound library. The cytotoxicity of the Tox21 compound library against the FXR-bla cell line was tested in parallel by measuring the cell viability using CellTiter-Glo assay in the same wells.
Tox21 Assay Protocol Summary: FXR-bla cells were dispensed at 5000 cells/5uL/well in 1536-well black wall/clear bottom plates using a Multidrop Combi (Thermo Fisher Scientific, Waltham, MA) dispenser. After the assay plates were incubated at 37 C and 5% CO2 for 5 h, 23 nL of compounds dissolved in DMSO, positive controls or DMSO only was transferred to the assay plate by a Pintool station (Kalypsys, San Diego, CA). The assay plates were incubated at 37C for 16 h. After 1 uL of LiveBLAzerTM B/G FRET substrate was added using a Bioraptr Flying Reagent Dispenser (FRD) workstation (Beckman Coulter, Indianapolis, IN), the plates were incubated at room temperature for 2 h, and fluorescence intensity was measured by an Envision plate reader (PerkinElmer, Shelton, CT). For cell viability readout that measures cytotoxicity, 4uL/well of CellTiter-Glo reagent was added into the assay plates using a Bioraptr FRD. After 30 min incubation at room temperature, the luminescence intensity in the plates was measured using a ViewLux plate reader (PerkinElmer).
% is scaled to controls: 0 for no effect and ±100 for the full control effect.

Row | Structure (SMILES) | viability change, negative = cytotoxic
1 | CCC(=O)c1c(O)cc(O)cc1O | -6.28%
2 | CO[Si](CCCn1c(=O)n(CCC[Si](OC)(OC)OC)c(=O)n(CCC[Si](OC)(OC)OC)c1=O)(OC)OC | 2.35%
3 | C[C@@H](O)C(=O)O | -1.58% [at 81.1 µM]
4 | COc1ccc2c(c1)c1c3n2CCN(C)C3=NCC1 | 1.32%
5 | CCCc1ccc(O)cc1 | -5.56%
6 | CC(C)[C@H]1CC[C@H](C)C[C@@H]1O | 2.62% [at 81.1 µM]
7 | COC(=O)/C=C\C(=O)O | 1.32%
8 | CC(=O)C1C(=O)C=C(C)OC1=O (stereo not given) | 3.08%
9 | CN1CCOC(c2ccccc2)c2ccccc2C1 (stereo not given) | -8.1%
10 | Cn1nnc2c(C(N)=O)ncn2c1=O | 7.59%
11 | OC[C@@H](O)C(O)[C@@H](O)CO (stereo not given in full) | 3.23% [at 81.1 µM]
12 | CC(C)=CCC[C@@](C)(O)[C@H]1CC=C(C)CC1 | 1.2%
13 | C=CCOC(=O)CCCCCC | 3.24%
14 | C=CCCCCCCCC | 34.9% [at 81.1 µM]
15 | Cc1c(C(=O)c2c[nH]n(C)c2=O)ccc(S(C)(=O)=O)c1C1=NOCC1 | 2.31% [at 29.1 µM]
16 | Cc1ccc2c(c1)C(=O)c1ccccc1C2=O | 10.4%
17 | O=C(Cl)c1ccccc1[N+](=O)[O-] | -1.31% [at 81.1 µM]
18 | C=Cc1ccc(C(C)(C)C)cc1 | 2.89%
19 | C=CC(=O)CCCCC | 13.7% [at 81.1 µM]
20 | Cc1ccc(C)c([N+](=O)[O-])c1 | 2.35%

Row | Structure (SMILES) | viability change, negative = cytotoxic
21 | NCC1(Cc2noc(=O)[nH]2)CCCCC1 | 14.1%
22 | CC(=O)c1cc(C)oc1C | -3.24% [at 81.1 µM]
23 | CCCC(=O)OCCC(C)CCC=C(C)C (stereo not given) | 9.02%
24 | COc1cc(OC)nc(O[C@H](C(=O)O)C(OC)(c2ccccc2)c2ccccc2)n1 | -12%
25 | O=C(CCCl)NCCc1ccccc1 | -0.724%
26 | COc1cc(/C=C/C(N)=O)cc(OC)c1OC | 5.88%
27 | COP(=O)(O)OP(=O)(O)OC | 9.27%
28 | O=C(O)c1cc2ccccc2nc1C(=O)O | -6.41%
29 | CC1CCc2c(N3CCC(O)CC3)c(F)cc3c(=O)c(C(=O)O)cn1c23 (stereo not given) | 18.1%
30 | C=CCCCC | 21.2% [at 81.1 µM]
31 | Cc1ccc(N)cc1S(=O)(=O)O | -0.984%
32 | C/C=C(\C)C(=O)OCCc1ccccc1 | 0.841%
33 | N[C@@H](CSCCCO)C(=O)O | 5.89% [at 29.1 µM]
34 | O=C(CCCCC(=O)Nc1c(I)cc(I)c(C(=O)O)c1I)Nc1c(I)cc(I)c(C(=O)O)c1I | -24.6%
35 | CC(=O)CCC1=C(C)CCCC1(C)C | -7.81%
36 | C=CCCCCCCCCC(=O)OCCCC | -0.574%
37 | CC(=O)Nc1ccc(OC(=O)c2ccccc2OC(C)=O)cc1 | 6.18%
38 | CCCCCc1cccc(=O)o1 | 7.14%
39 | OCC1(CO)COCOC1 | 10.2%
40 | CCCCCCCCCCOC(C)=O | 0.785%
